# About 4,300 (8.3%) of roughly 52,000 compounds were called active. What follows is part of a selection rich in actives, with near analogues and random picks from the rest. A number with no mark means an inactive call. No stated cut-off is given here; in the data, active means survival mostly below about 52% (no sharp cut-off); inactive means mostly above about 56%.
# Test system: DeltatarO mutant
# Test: growth inhibition of S. aureus wild type versus tarO mutant, primary screen, teichoic acid synthesis inhibitors, RN4220, OD600 (AID 463173)
# Conditions: OD600, 18 h, active compounds read low, screened at 18.75 µg/mL (by protocol)
row,SMILES,survival
1,Cn1cnc(S(=O)(=O)N2CCCC(C(=O)NCc3ccccc3Cl)C2)c1 (stereo not given),99%
2,COc1ccc(OCC(=O)N(Cc2cccs2)c2ccc(OC)cc2)cc1,66%
3,COC(=O)c1cc2occc2n1Cc1nc(-c2ccccc2F)oc1C,102%
4,CSc1nc2sc3c(c2c(=O)n1-c1ccccc1C)CCCC3,97%
5,CCN(C(=O)CCS(=O)(=O)c1ccc2c(c1)CCN2C(C)=O)c1cccc(C(F)(F)F)c1,101%
6,CCc1nn(CC(=O)NCc2ccco2)c(=O)c2cc3cc(F)ccc3n12,104%
7,Cc1cc(F)ccc1NC(=O)Cn1nc(N2CCN(c3ccccc3)CC2)ccc1=O,80%
8,CCOC(=O)c1sc2ccccc2c1S(=O)(=O)Nc1cccc(C(F)(F)F)c1,63%
9,COc1cc(-c2nc3cnccn3c2Nc2ccc(C(C)C)cc2)ccc1O,66%
10,CCOc1ccc(-c2cc(C(=O)Nc3ccc(NC(C)=O)cc3)no2)cc1,61%
11,COc1ccc(OCc2ccc(-c3nc(C#N)c(N4CCC(C)CC4)o3)o2)cc1,54%
12,O=C(CN1CCCN(Cc2ccccc2Cl)S1(=O)=O)Nc1ccc2c(c1)OCCO2,67%
13,COc1ccc(CNC(=O)c2c(O)nc3cc(C)ccn3c2=O)cc1,78%
14,CC(=O)N1CCC(N(Cc2ccco2)C(=O)Nc2ccc(C)c(Cl)c2)CC1,128%
15,COc1ccc(CC2C(=O)Nc3ccc(Br)cc32)cc1OC (stereo not given),82%
16,COc1ccc(-c2nc3ccccc3n2Cc2ccc(C(C)C)cc2)cc1,4% (active)
17,Cc1ccc(-c2csc(-c3nc(-c4ccc(Br)s4)cs3)n2)cc1,82%
18,COc1ccc(NC(=O)N(Cc2nnc3n2CCCCC3)c2ccc(OC)c(Cl)c2)cc1,60%
19,CNS(=O)(=O)c1cn(CC(=O)Nc2cccc(C(F)(F)F)c2)cc1S(=O)(=O)NC,107%
20,COC(=O)c1cc2oc3ccccc3c2n1Cc1ccc(C)cc1,93%

row,SMILES,survival
1,O=c1c2ccccc2nc(-c2ccccc2)n1CCCn1ccnc1,107%
2,CC(=O)c1cccc(NC(=O)CCCSc2nc(-c3ccco3)cc(C(F)(F)F)n2)c1,31% (active)
3,COCCn1c(C)cc(O)c(C(c2ccccc2)N2CCN(CCO)CC2)c1=O (stereo not given),32% (active)
4,Cc1ccc(/C=C/c2onc(C)c2S(=O)(=O)N2CCC(C(=O)NCc3ccc(Cl)cc3)CC2)cc1,93%
5,Cc1cccc(CCNc2ncnc3onc(-c4ccc(Cl)cc4)c23)c1,33% (active)
6,CCOc1ccc(CCNC(=O)c2ccc(C)c(-n3c(C)nc4cccnc43)c2)cc1OCC,101%
7,COc1ccc(CCNc2nc(SCc3cccc(F)c3)nc3ccccc23)cc1OC,85%
8,Cc1ccc(NCc2nc3ccccc3n2CCOc2ccccc2)cc1,3% (active)
9,COc1ccc(OC)c(NC(=O)Cn2c(CCC(=O)O)ccc2-c2ccccc2)c1,103%
10,COc1ccccc1CNC(=O)c1cccn1-c1nnc(N2CCCCC2)s1,37% (active)
11,Cc1cc(C)c(Cn2c(=O)n(-c3ccccc3Cl)c(=O)c3c(C)c(C(=O)N(C)C)sc32)c(C)c1,86%
12,Cc1cccc(-c2nc3c4ccccc4n(CC(=O)Nc4cccc(F)c4)c(=O)n3n2)c1,95%
13,COCCNC(=O)c1cc2ccccc2o1,104%
14,N#C/C(=C/c1cccs1)C(N)=S,99%
15,Cc1ccc(NC(=O)NCCc2c(C)nn(C)c2C)c(Cl)c1,72%
16,C=CCc1c(C)nc2nc(SCC(=O)Nc3cccc(Cl)c3)nn2c1C,102%
17,O=C(CN1CCCN(Cc2cccc(F)c2)S1(=O)=O)Nc1ccc2c(c1)OCCO2,80%
18,Cc1cccc(CC(=O)N2CC(=O)Nc3ccc(F)cc3C2c2ccccc2)c1 (stereo not given),53% (active)
19,COc1cc(NC(=O)c2cc3cc4ccc(OC)c(Cl)c4nc3s2)cc(OC)c1,98%
20,COc1cc2c(cc1NC(=O)C(C)Oc1ccccc1)oc1ccccc12 (stereo not given),-1% (active)

row,SMILES,survival
1,CCC(=O)N1CCc2cc(Br)cc(S(=O)(=O)CCC(=O)N3CCN(c4cccc(C)c4)C(C)C3)c21 (stereo not given),65%
2,CCOC(=O)N1CCC(NC(=O)c2c(C)nn(-c3cccc(C)c3)c2-n2cccc2)CC1,89%
3,COc1ccc(OC)c(NC(=O)N2c3ccccc3Sc3ccccc32)c1,5% (active)
4,CCOC(=O)c1c(NC(=O)c2cc(OCC)c(OCC)c(OCC)c2)sc2c1CCCCC2,65%
5,CCCN(CCC)C(=O)Cn1c(=O)n(CCCCCC(=O)NCc2ccccc2Cl)c(=O)c2sccc21,81%
6,Cc1nc2ccccc2c2nc(N)nn12,85%
7,Cc1c(Cl)cccc1NC(=O)CCn1c(=O)c2cccn2c2ccccc21,49%
8,Cc1ccc(C)c(N2CCN(CCCNC(=O)c3ccc4nc(N5CCCCC5)sc4c3)CC2)c1,71%
9,CCc1ccc2occ(CC(=O)Nc3sc4c(c3C(=O)NCCOC)CCCC4)c2c1,77%
10,COc1ccc(/C=C(\C#N)C(=O)NCc2ccco2)cc1C,80%
11,COc1ccccc1N1CCN(c2ncnc3c2c(-c2ccccc2)cn3-c2cccc(C)c2)CC1,70%
12,COc1ccc(CNC(=O)Nc2ccc3c(c2)N(C)C(=O)c2ccccc2S3)cc1OC,61%
13,CCOC(=O)c1ccc(NC(=O)CSc2nnc3c4ccccc4n(CC)c3n2)cc1,72%
14,COc1ccc(CCNC(=O)CSc2nc3ccccc3nc2Cc2ccc(Cl)cc2)cc1OC,37% (active)
15,CCOc1ccccc1C(=O)N1CC(=O)Nc2ccc(Cl)cc2C1c1ccccc1 (stereo not given),73%
16,Cn1c(=O)c2c(nc(SCC(=O)Nc3ccc(F)cc3F)n2Cc2ccccc2)n(C)c1=O,135%
17,CCOC(=O)c1c(C)oc2nc(C)nc(Nc3ccc(CC)cc3)c12,115%
18,CCOC(=O)c1cnc(N2CCN(c3cccc(C)c3C)CC2)c2ccccc12,77%
19,O=C(NCCCN1CCN(c2ccccc2)CC1)c1sc2ncccc2c1-n1cccc1,91%
20,COc1cc(C(=O)NCC(c2cccnc2)N2CCc3ccccc3C2)cc(OC)c1OC (stereo not given),76%
